From PubChem BioAssay
This is one part of the list. Activity calls are given as the source filed them. Unless noted, no stated cut-off is given here; in the data, active means inhibition above about 13%; inactive means the rest.

Test system: not listed separately
Test: Gal4-VP16 luciferase reporter inhibitors, counter-screen for COUP-TFII antagonist project, cell-based, luminescence, HEK293 (AID 687007)
Details: at 8.5 µM, active compounds read high

| Compound | inhibition |
| --- | --- |
| COc1ccc(-n2c(C)cc(C(=O)CSc3nnc(-c4cccs4)o3)c2C)cc1 | 0.72% (inactive) |
| CN(C(=O)CN1CCN(c2cc(-c3ccc(OCc4ccccc4)cc3)ncn2)CC1)c1ccccc1 | 1.06% (inactive) |
| OC[C@@H]1CN(Cc2ccc(-c3ccccc3)cc2)C[C@H](n2cnc3c(NC4CCCC4)ncnc32)O1 | 4.62% (inactive) |
| COc1cc(CC(=O)Nc2nc(-c3ccc(F)c(F)c3)cs2)cc(OC)c1OC | -0.07% (inactive) |
| COc1ccc(CNc2ncnc3ccccc23)cc1 | 0.55% (inactive) |
| COc1ccc(CC(=O)Nc2nc(-c3ccc(F)c(F)c3)cs2)cc1OC | 2.71% (inactive) |
| COc1ccccc1CNc1nc(Nc2ccccc2Cl)c2sccc2n1 | -3.83% (inactive) |
| Cn1nccc1C(=O)NC1CCCc2c1cnn2-c1ccccc1F (stereo not drawn) | 1.97% (inactive) |
| Cc1cc(C(=O)NC2CCCc3c2cnn3-c2cccc(C)c2C)c(C)o1 (stereo not drawn) | -2% (inactive) |
| CCN(CC)S(=O)(=O)c1ccc(N(C)Cc2ccc(C(F)(F)F)cc2)nc1 | -6.6% (inactive) |
| CCn1c(CNC(=O)c2cc(OC)c(OC)c(OC)c2)cc2cc(C)ccc21 | 4.19% (inactive) |
| CCOC(=O)N1CCN(C(=O)C2CCN(c3ncnc4c3sc3cccc(F)c34)CC2)CC1 | -7.67% (inactive) |
| Cn1c(Cc2cccc3ccccc23)nnc1SCC(=O)N1CCN(c2cccc(Cl)c2)CC1 | -7.02% (inactive) |
| COc1cccc(CNc2nc(NCc3ccccc3OC)nc3ccsc23)c1 | 2.96% (inactive) |

Target: COUP transcription factor 2 (Homo sapiens) (UniProt P24468)
Sequence (P24468 whole entry, looked up): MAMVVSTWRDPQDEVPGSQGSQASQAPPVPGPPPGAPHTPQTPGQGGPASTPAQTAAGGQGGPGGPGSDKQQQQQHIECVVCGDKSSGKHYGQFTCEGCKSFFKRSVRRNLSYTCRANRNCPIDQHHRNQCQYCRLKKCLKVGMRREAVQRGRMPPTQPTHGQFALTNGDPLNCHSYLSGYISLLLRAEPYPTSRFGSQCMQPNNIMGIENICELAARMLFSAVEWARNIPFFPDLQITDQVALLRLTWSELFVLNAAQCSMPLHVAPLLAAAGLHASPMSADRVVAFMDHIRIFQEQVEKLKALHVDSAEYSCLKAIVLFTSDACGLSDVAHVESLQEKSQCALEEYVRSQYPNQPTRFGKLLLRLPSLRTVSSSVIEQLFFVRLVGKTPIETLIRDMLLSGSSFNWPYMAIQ
Test: NR2F2 transcriptional activity inhibitors, confirmation, cell-based, luciferase reporter, HEK293, triplicate (AID 687008;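 active means mean inhibition over three repeats above a set limit taken from the earlier primary screen, cut at about 38% in these data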;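 further: 100% = cells given the luciferase reporter alone without the COUP-TF2 vector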)
Details: HEK293 NGFI-A luciferase reporter, luminescence; at 8.5 µM; active compounds read high

| Compound | inhibition |
| --- | --- |
| COc1ccc(-n2c(C)cc(C(=O)CSc3nnc(-c4cccs4)o3)c2C)cc1 | 34.1% (inactive) |
| CN(C(=O)CN1CCN(c2cc(-c3ccc(OCc4ccccc4)cc3)ncn2)CC1)c1ccccc1 | 31.7% (inactive) |
| OC[C@@H]1CN(Cc2ccc(-c3ccccc3)cc2)C[C@H](n2cnc3c(NC4CCCC4)ncnc32)O1 | 63.3% (active) |
| COc1cc(CC(=O)Nc2nc(-c3ccc(F)c(F)c3)cs2)cc(OC)c1OC | 44.8% (active) |
| COc1ccc(CNc2ncnc3ccccc23)cc1 | 47.6% (active) |
| COc1ccc(CC(=O)Nc2nc(-c3ccc(F)c(F)c3)cs2)cc1OC | 55.4% (active) |
| COc1ccccc1CNc1nc(Nc2ccccc2Cl)c2sccc2n1 | 29.8% (inactive) |
| Cn1nccc1C(=O)NC1CCCc2c1cnn2-c1ccccc1F (stereo not drawn) | 66.8% (active) |
| Cc1cc(C(=O)NC2CCCc3c2cnn3-c2cccc(C)c2C)c(C)o1 (stereo not drawn) | 26.8% (inactive) |
| CCN(CC)S(=O)(=O)c1ccc(N(C)Cc2ccc(C(F)(F)F)cc2)nc1 | 22.6% (inactive) |
| CCn1c(CNC(=O)c2cc(OC)c(OC)c(OC)c2)cc2cc(C)ccc21 | 15.9% (inactive) |
| CCOC(=O)N1CCN(C(=O)C2CCN(c3ncnc4c3sc3cccc(F)c34)CC2)CC1 | 27.1% (inactive) |
| Cn1c(Cc2cccc3ccccc23)nnc1SCC(=O)N1CCN(c2cccc(Cl)c2)CC1 | 30.3% (inactive) |
| COc1cccc(CNc2nc(NCc3ccccc3OC)nc3ccsc23)c1 | 18.9% (inactive) |
